# In all, about 330,000 compounds went through this assay and about 300 (0.091%) were called active. Not shown: some 4% with an inconclusive outcome. The list comes from a sample in which actives are over-represented; it also holds similar structures and randomly drawn compounds. Where a call stands in place of a potency, no number is given. A number with no mark means an inactive call. The call rests on the fitted dose curve; in most records, active means well fitted inhibition curve with a large enough effect; inconclusive means small, poorly fitted or top-dose-only effect, or effect the other way, or another doubt; inactive means no such curve, though single readings can be large or run the other way.
# Target: Lysosomal acid glucosylceramidase (Homo sapiens) (UniProt P04062)
# Test: qHTS Assay for Inhibitors and Activators of N370S glucocerebrosidase as a Potential Chaperone Treatment of Gaucher Disease
# Settings: N370S GC spleen homogenate, 4MU-glucoside fluorescence; series mostly up to 59.4 µM
# Text: NIH Chemical Genomics Center [NCGC]
# NIH Molecular Libraries Probe Production Centers Network [MLPCN]
# Assay Submitter (PI): Wei Zheng
# Glucocerebrosidase (GC) catalyzes the hydrolysis of beta-glucocerebroside to glucose and ceramide in lysosomes. Mutations in the glucocerebrosidase gene result in Gaucher disease, an autosomal recessive lysosomal storage disorder. Many of the mutations encountered in patients with Gaucher disease are missense alterations that may cause misfolding, decreased stability and/or mistrafficking of this lysosomal protein. […] These inhibitors include iminosugar analogs and three non-iminosugar inhibitors identified from a previous HTS of 62,000 compounds with the wild type recombinant enzyme. However, the enhancement of enzyme activity by the chaperone action of an enzyme inhibitor must be balanced against the direct inhibition of the enzyme. An enzyme activator could also function as a chaperone by binding to the enzyme and helping to correct its misfolding and mistrafficking. While activators for GC have not yet been identified, they may have better therapeutic potential than inhibitors. Therefore the discovery and development of chemical activators may provide a new strategy for the chaperone therapy.
# We have optimized a new assay using N370S mutant GC derived from the spleen of a Gaucher patient. […] In addition, the MLPCN compound library has expanded, which increases the chance of finding new and better probes.
# NCGC Assay Protocol Summary:
# This is a fluorogenic enzyme assay with 4-methylumbelliferyl-beta-D-glucopyranoside as the substrate and N370S glucocerebrosidase from human spleen homogenate as the enzyme preparation. Upon the hydrolysis of this fluorogenic substrate, the resulting product, […] which can be detected by a standard fluorescence plate reader. Data were normalized to the controls for basal activity (without enzyme) and 100% activity (with enzyme). The AC50 values were determined from concentration-response data modeled with the standard Hill equation.
# Assay buffer: 50 mM citric acid (titrated with potassium phosphate to pH 5.0), 100 mM potassium chloride, 10 mM sodium chloride, 1 mM magnesium chloride, 0.01% Tween-20.
# 1536-well assay protocol:
# (1) Add 2 ul/well of spleen homogenate (27 ug final)
# (2) Add 23 nL compounds in DMSO solution. The final titration was 0.5 nM to 58 uM.
# (3) Add 2 ul of substrate (1 mM final)
# (4) Incubate at 37C for 40 min.
# (5) Add 2 ul stop solution (1M NaOH and 1M Glycine mixture, pH 10)
# (6) Detect the assay plate in a ViewLux plate reader (PerkinElmer) with Ex=365 nm and Em=440nm.
# Keywords: Glucocerebrosidase, beta-glucosidase, Gaucher Disease, pharmacological chaperone, chaperone therapy, high throughput screening, glucocerebrosidase inhibitor, MLSMR, MLSCN, NIH Roadmap, qHTS and NCGC
# Potency means the concentration at half of the fitted maximal effect.
Structure (SMILES),"activity change, negative = inhibition",Potency
CC(C)(C)c1ccc(S(=O)(=O)N2CCN(C(=O)c3ccc4c(c3)C(=O)N(Cc3ccncc3)C4=O)CC2)cc1,inactive,–
CCOC(=O)Cn1c(=O)sc2cccc(Cl)c21,inactive,–
CCn1c(=O)c(=O)n(CC)c2cc(N3CCCCC3)c(NC(=O)c3ccc(Cl)cc3)cc21,inactive,–
COc1ccc2c(c1)O[C@@H](c1ccc3c(c1)OCO3)[C@H](OC(=O)NCCc1ccc(OC)c(OC)c1)C2=O,inactive,–
O=C(CN1CCCCC1)NC(=O)Nc1ccccc1F,inactive,–
CCC1=Nc2cc(C(=O)NCCCN3CCOCC3)ccc2Sc2ccc(Br)cc21,inactive,–
C1CCC2OC2C1 (centres undefined),inactive,–
O=S(O)S(=O)(=O)O,inactive,–
CN1CCN(c2ncc3nc(-c4ccc(Cl)cc4)c(=O)n(-c4ccccc4)c3n2)CC1,inactive,–
CCNc1ncc2ncc(=O)n(Cc3cccc(OC)c3)c2n1,inactive,–
C=CCC(C)(O)c1ccco1 (centres undefined),inactive,–
CCCn1c(-c2ccc(F)cc2)nc2c(NCC3CCCN3CC)nc(C)nc21 (centres undefined),inactive,–
CCCCNc1nc(C)nc2c1nc(-c1ccccc1)n2CCCCN(CC)CC,inactive,–
COc1cc2c(cc1OC)CN(C(C)C(=O)Nc1cccc(S(=O)(=O)N3CCOCC3)c1)CC2 (centres undefined),inactive,–
O=C(CCNS(=O)(=O)c1ccccc1)NCCCc1ccccc1,inactive,–
CC(OC(=O)Cc1ccc(F)cc1)C(=O)N1CCc2ccccc21 (centres undefined),inactive,–
Cc1[nH]c(C)c(S(=O)(=O)N2CCN(c3cccc(C(F)(F)F)c3)CC2)c1C(=O)N1CCCC1,inactive,–
CCC(=O)OCCNc1nc(-c2ccccc2)nc2ccccc12,–,2 µM (active)
Cc1cc(N(C)C)nc(Cl)n1,inactive,–
C#CCOCCOCCOCCNc1nc(N2CCN(C(=O)CCCCCCCCCCNC(=O)Cn3cc(CCCCCN)nn3)CC2)nc(N2CCN(C(=O)CCCCCCCCCCNC(=O)[C@H](CO)n3cc(CCCSC)nn3)CC2)n1,inactive,–
COc1cc(C(c2c(NC(=O)c3ccco3)sc(C)c2C)N2CCOCC2)cc(OC)c1OC (centres undefined),inactive,–
CCN(C(=O)COC(=O)CCOc1cccc(C)c1)c1c(N)n(Cc2ccccc2)c(=O)[nH]c1=O,inactive,–
C=CCN1C(=O)c2ccc(C(=O)N3CCC(C(=O)OCC)CC3)cc2C1=O,inactive,–

Structure (SMILES),"activity change, negative = inhibition",Potency
CCCCC(CC)CN (centres undefined),inactive,–
CN(C)CCCNC(=S)NCc1ccc(Cl)cc1,inactive,–
CCN(c1ccccc1)S(=O)(=O)c1cc(C(=O)NCc2ccccn2)ccc1C,inactive,–
CC(=O)c1ccc(OCCCC(=O)Nc2ccc(C)c(S(=O)(=O)N3CCOCC3)c2)cc1,inactive,–
COc1ccc(C2/C=C\CN(Cc3ccco3)C(C)C(=O)N2Cc2ccc(F)cc2)cc1 (centres undefined),inactive,–
CCN(CC)CCCCn1c(-c2ccccc2)nc2c(N3CCOCC3)nc(C)nc21,inactive,–
Cc1cc2nc3c(=O)[nH]c(=O)nc-3n(C[C@H](O)[C@H](O)[C@H](O)CO)c2cc1C,inactive,–
COC(=O)[C@@]1(C)C=C[C@@H](Cc2ccccc2)N1C(C)=O,inactive,–
CCCCC/C=C\C[C@H](O)/C=C/C=C/C=C/[C@@H](O)CCCC(=O)O,inactive,–
Cc1cc(N)n2nc(-c3ccc(C(C)(C)C)cc3)cc2n1,–,10 µM (active)
Cc1ccc(NC(=O)Cn2c(C)csc2=O)cc1,inactive,–
CC(=O)N1[C@H](C)C=C[C@]1(Cc1ccccc1)C(=O)NCc1ccccn1,inactive,–
CC(Nc1oc(-c2ccccc2)nc1-c1ccccc1)c1ccccc1 (centres undefined),inactive,–
CCCN1CCC(=O)N(C(CSc2ccc(C)cc2)Cc2ccccc2)CC1 (centres undefined),inactive,–
Cc1ccccc1CN1C(=O)c2ccccc2Sc2ccc(C(=O)NCCCN3CCOCC3)cc21,–,11.2 µM (active)
O=S(=O)(NC1CCN(S(=O)(=O)c2ccc3c(c2)OCCO3)CC1)c1c(F)cccc1F,inactive,–
Cc1cccc(N2CCN(S(=O)(=O)c3ccc4[nH]c(=O)c(=O)[nH]c4c3)CC2C)c1 (centres undefined),–,12.6 µM (active)
Cn1c2cc(B(O)O)sc2c2cnn(Cc3ccccc3F)c(=O)c21,inactive,–
CCC(=O)c1ccc(OCC(=O)N(CC)CC2COc3ccccc3O2)cc1 (centres undefined),inactive,–
COc1cccc([C@@H]2Oc3ccc(Br)cc3C(=O)[C@H]2OC(=O)NCc2ccc3c(c2)OCO3)c1,inactive,–
COC(=O)C(CC(C)C)NS(=O)(=O)c1cc(Br)ccc1Br (centres undefined),inactive,–
CCOCCOC(=O)C(C)Oc1ccc(Oc2ncc(C(F)(F)F)cc2Cl)cc1 (centres undefined),inactive,–
Cc1nc(-c2ccc(F)cc2)c(CC(=O)N(C)CC(=O)Nc2c(C)cccc2C)s1,inactive,–

Structure (SMILES),"activity change, negative = inhibition",Potency
C=C1/C(=C\C=C2\CCCC3(C)C2CCC3C(C)/C=C/C(O)C2CC2)CC(O)CC1O (centres undefined),inactive,–
c1cncc(CNc2ccnc(-c3ccc4c(c3)OCO4)n2)c1,inactive,–
COc1ccccc1C(=O)Nc1ccc(C)c(S(=O)(=O)N2CCCCC2)c1,inactive,–
CC(C)c1cnc(NC(=O)Cc2ccccc2)s1,inactive,–
O=C(CCNC(=O)c1ccc([N+](=O)[O-])cc1)NC1CCCCC1,inactive,–
O=NO,inactive,–
CCCC[C@@H]1C[C@H]1C(NC(=O)c1ccco1)c1ccc(C(=O)OC)cc1 (some centres undefined),inactive,–
OC[C@H]1O[C@@H](n2cnc3c(NC4CCCC4)ncnc32)[C@H](O)[C@H]1O,inactive,–
O=C(NCc1ccccn1)[C@]1(C(F)(F)F)C[C@H](CCc2ccccc2)CCCO1,inactive,–
Cc1csc(SCC(=O)N(c2ccccc2)C(C)C)n1,inactive,–
Oc1ccc(N=Cc2c(O)ccc3ccccc23)cc1,–,12.6 µM (active)
Cc1ccc(C)c(NC(=O)C(c2ccccc2)N2CCN(CC(=O)NC3CC3)CC2)c1 (centres undefined),inactive,–
CC(C)(O/N=C(\C(=O)N[C@@H]1C(=O)N2C(C(=O)[O-])=C(C[n+]3ccccc3)CS[C@@H]12)c1csc(N)n1)C(=O)O,inactive,–
Cc1cc(C)n2nc(C(=O)Nc3cccc(S(=O)(=O)N4CCOCC4)c3)nc2n1,inactive,–
COc1ccc(CCNC(=O)COC(=O)Cc2cccc(F)c2)cc1,inactive,–
COc1ccc(-c2nc3c(c4c2C[C@H](c2ccccc2)OC4)CN(C(=O)C2CC2)CC3)c(C)c1,-14.3% [at 12.8 µM],–
CC(C)(Oc1ccc(Cl)cc1)C(=O)OCC(=O)NCCc1ccc(S(N)(=O)=O)cc1,inactive,–
COC(=O)c1sc(NC(=O)COC(=O)C2CCC2)c(C(=O)OC)c1C,inactive,–
O=C(NCc1ccco1)O[C@@H]1C(=O)c2cc(Br)ccc2O[C@H]1c1ccc2c(c1)OCO2,inactive,–
CCOC(=O)C1=C(C)NC2=C(C(=O)CC(C)(C)C2)C1c1ccsc1 (centres undefined),inactive,–
O=c1c(O)c(-c2ccc(O)cc2)oc2ccccc12,inactive,–
CC1Cc2ccccc2N1S(=O)(=O)c1cccc(C(=O)NCC(c2ccco2)N2CCCC2)c1 (centres undefined),inactive,–
COc1cccc(CC(=O)N2CCc3nc(COc4ccccc4)c4c(c3C2)CO[C@@H](C)C4)c1,3.29% [at 12.8 µM],–

Structure (SMILES),"activity change, negative = inhibition",Potency
CN(CC(=O)NC(=O)Nc1ccccc1F)Cc1ccccc1,inactive,–
CNC(=O)C1CC(=O)N(c2ccc(OCC(=O)Nc3ccccc3C)cc2)C1 (centres undefined),inactive,–
C=C1CCN(C(CC(C)C)C(=O)NCc2cc(OC)c(OC)c(OC)c2)S(=O)(=O)c2ccccc21 (centres undefined),inactive,–
Cn1nc(C(=O)OCC(=O)N(Cc2ccccc2)C(C)(C)C)c2ccccc2c1=O,inactive,–
Oc1ccc(-c2c(-c3ccccc3)nn3c(C(F)(F)F)cc(C(F)(F)F)nc23)cc1,inactive,–
COc1cc(C(=O)OCC(=O)NC23CC4CC(CC(C4)C2)C3)cc(OC)c1OC,inactive,–
BrC1C(Br)C(Br)C(Br)C(Br)C1Br (centres undefined),inactive,–
Cc1csc(NC(=O)C2CCN(S(=O)(=O)c3ccccc3)CC2)n1,inactive,–
COc1ccccc1CNS(=O)(=O)c1cc(C(=O)NCc2ccccn2)c(Cl)cc1Cl,inactive,–
CCc1ccc(CN(C)C(C)C(=O)Nc2ccc(S(=O)(=O)N3CCCC3)cc2)cc1 (centres undefined),inactive,–
Cc1ccc(C(=O)NCCN2CCOCC2)cc1C,inactive,–
COCCNc1nc(-c2ccccc2)nc2c1oc1ccccc12,inactive,–
O=C(C1CC(=O)N(C2CCCC2)C1)N1CCN(c2cccc(C(F)(F)F)c2)CC1 (centres undefined),inactive,–
C#CCOCCOCCOCCNc1nc(N2CCN(C(=O)CCCCCCCCCCNC(=O)[C@H](CCCCN)n3cc(C)nn3)CC2)nc(N2CCN(C(=O)CCCCCCCCCCNC(=O)[C@H](CO)n3cc(CCCSC)nn3)CC2)n1,–,15.8 µM (active)
C[C@H]1CC[C@H](C(=O)O)N[C@@H]1c1ccc(C#Cc2ccccc2)cc1,5.48% [at 12.8 µM],–
O=C(COC(=O)c1ccccc1Cl)NC1CCCCCCC1,inactive,–
C[C@@H]1O[C@@H](O[C@@H]2[C@@H](O)[C@H](OCCc3ccc(O)c(O)c3)O[C@H](CO[C@@H]3O[C@H](CO)[C@@H](O)[C@H](O)[C@H]3O)[C@H]2OC(=O)/C=C/c2ccc(O)c(O)c2)[C@H](O)[C@H](O)[C@H]1O,inactive,–
CC1CCN(C(=O)COC(=O)CCC(=O)c2cccs2)CC1,inactive,–
CC1(C(=O)OCC(=O)Nc2ncc(Cl)cc2Cl)CC1(Cl)Cl (centres undefined),inactive,–
CCCC[C@H]1C(=O)N(c2ccccc2)N(c2ccc(O)cc2)C1=O,inactive,–

# Reference: PubChem BioAssay AID2101 (National Center for Advancing Translational Sciences (NCATS), 2009)
